Screening results: PubChem BioAssay, several laboratories
tim10-1 inh – tim10-1 yeast growth inhibition; AID 463190; inhibition, % at 20 µM; S. cerevisiae tim10-1 ts strain growth, BacTiter-Glo, 24 h; hit rate 2.2% among 330,000;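 active = inhibition of at least 40%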;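 note: mutant grown at 25 °C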
PfHsp90 yeast 2 – inhibits growth of yeast expressing Plasmodium falciparum Hsp90. inhibition, % at 9.4 µM. hit rate 0.32% among 310,000. AID 504621. S. cerevisiae expressing PfHsp90, BacTiter-Glo ATP, 48 h; yeast lacking PDR1 and PDR3 efflux regulators;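 active = every replicate shows inhibition above about 80%, whatever the replicate mean, limit read from the data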
SKKanGAS inh – SKKanGAS growth inhibition. inhibition, % at 7.5 µM. S. pyogenes SKKanGAS, kanamycin growth, BacTiter-Glo, 6 h. hit rate 1.3% among 300,000;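 active = mean replicate score, as percent of positive control median, at least 50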;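 note: strain carries kanamycin resistance gene driven by streptokinase promoter and grows in 40 µg/ml kanamycin; loss of luminescence reflects streptokinase promoter inhibition or plain growth inhibition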
TIM10 inh – TIM10 yeast growth inhibition. hit rate 1.4% among 330,000. S. cerevisiae TIM10 strain growth, BacTiter-Glo luminescence, 24 h. inhibition, % at 10 µM;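 active = inhibition of 40% or more at the single tested concentration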;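 note: wild-type TIM10 isogenic control strain grown at permissive 25 °C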
tim23-1 inh – tim23-1 yeast growth inhibition; hit rate 1.3% among 330,000; S. cerevisiae tim23-1 growth, BacTiter-Glo luminescence, 24 h; inhibition, % at 20 µM;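 active = growth inhibition of the mutant yeast at or above 50%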;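 note: temperature-sensitive mutant grown at 25 °C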
NLRP3 yeast inh – NALP3 inhibition in yeast; Yeast reconstituted NLRP3/ASC/caspase-1, beta-gal luminescence, 24 h; inhibition, % at 10 µM; hit rate 0.39% among 330,000;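 active = inhibition of 50% or more; inactive = inhibition below 50%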
tim10-1 conf – confirmation of tim10-1 mutant yeast growth inhibitors; shares compounds with tim10-1 inh; S. cerevisiae tim10-1 ts strain growth, BacTiter-Glo, 24 h; inhibition, % at 20 µM; hit rate 56% among 7,400; AID 463213;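 active = inhibition of yeast growth at or above a set limit in either of two repeat tests at 20 µM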;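 note: tim10-1 mutant grown at permissive 25 °C to find synthetic lethal compounds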
TIM10 conf – confirmation of TIM10 yeast growth inhibitors. inhibition, % at 10 µM. shares compounds with TIM10 inh. S. cerevisiae tim10 strain growth, BacTiter-Glo luminescence, 24 h. AID 463215. hit rate 63% among 4,600;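 active = inhibition of yeast growth at or above a set limit in either of two replicates at 10 µM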; note: this counterscreen used the strain with wild-type TIM10
tim23-1 confirm – confirmation of tim23-1 mutant yeast growth inhibitors; shares compounds with tim23-1 inh; S. cerevisiae tim23-1 growth, BacTiter-Glo luminescence, 24 h; inhibition, % at 20 µM; hit rate 83% among 4,400;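 active = inhibition above about 39% in either of two replicate wells at 20 µM, limit read from the data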;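 note: temperature-sensitive tim23-1 mutant grown at 25 °C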
A number is an active result; i = inactive; ? = inconclusive; nt = no result shown. Shown are actives, neighbours in structure and some others; about 4.6% of the full set was active somewhere.

SMILES | tim10-1 inh | PfHsp90 yeast 2 | SKKanGAS inh | TIM10 inh | tim23-1 inh | NLRP3 yeast inh | tim10-1 conf | TIM10 conf | tim23-1 confirm
COc1cccc(-c2cc(C(=O)N/N=C/c3ccco3)c3ccccc3n2)c1 | i | i | i | i | i | i | nt | nt | nt
COc1cc(OC)cc(C(=O)Nc2nc(CC(=O)NCc3ccc(F)cc3)cs2)c1 | i | i | i | i | i | i | nt | nt | nt
CCc1cc(Cn2nc(-c3ccccc3)cc2C(=O)NCc2ccccc2OC)on1 | i | i | i | i | i | i | nt | nt | nt
COc1ccc(/C=C2\SC(N3CCc4ccccc4C3)=NC2=O)cc1 | 55 | i | i | 53 | 65 | i | 50 | i | 52
O=C(/C=C/c1ccccn1)c1cc(Br)ccc1O | 70 | 104 | i | 72 | 78 | i | 62 | 68 | 75
C/C(=N\NC(=O)c1c(Cl)c(C)nn1C)c1cccc(NC(=O)COc2ccccc2)c1 | i | i | i | i | i | i | nt | nt | nt
CCCN(CC1CC1)C(=S)NC(=O)c1cc(Br)ccc1Cl | 60.4 | i | nt | 52.1 | 57.2 | i | 36.9 | 50.7 | 51.5
Cc1ccccc1OCC(=O)N(Cc1nc(-c2ccccc2)no1)C(C)C | i | i | i | i | i | i | nt | nt | nt
COc1cc2c(cc1OC)C(c1ccc(-c3ccc(Cl)c(Cl)c3)o1)=NCC2 | 56 | i | i | i | 57 | i | 44 | nt | 54
Cc1ccc2c(C(=O)CN3CCN(C(=O)c4ccco4)CC3)c(C)[nH]c2c1 | i | i | i | i | i | i | nt | nt | nt
CC(C)c1nc(N2CCN(C(=O)c3ccccc3)CC2)c(C#N)c2c1COC(C)(C)C2 | i | i | i | i | i | i | nt | nt | nt
Cc1cc(N2CCCCC2)n2nc(C)c(-c3ccccc3)c2n1 | 43 | i | i | i | 50 | i | 33 | nt | 47
Cc1cc(C(=O)NCC(c2ccco2)N2CCCC2)c2ccccc2n1 (stereo unspecified) | i | i | nt | i | i | i | nt | nt | nt
N#CC1C=Cc2c(ccc3ccccc23)N1C(=O)c1ccccc1 (stereo unspecified) | nt | i | nt | nt | nt | nt | nt | nt | nt
CCOC(=O)/C(=C/c1ccc(OC(=O)c2ccccc2)cc1)C(C)=O | 47 | 106 | i | 77 | 89 | i | 64 | i | 53
Cc1cc2n(n1)C(c1c[nH]c3ccccc13)Nc1ccccc1-2 (stereo unspecified) | 60.2 | 125.2 | 62.9 | 40.1 | 70.5 | i | 33.6 | 33.2 | i
Cc1ccc2c(c1)c(C1=c3ccccc3=NC1=O)c(O)n2C | 50 | i | i | 41 | 52 | i | 33 | 50 | 64
O=C(c1ccccc1)C(CCC(CN1CCOCC1)C(=O)c1ccccc1)CN1CCOCC1 (stereo unspecified) | 54 | i | i | 60 | 53 | i | 48 | 68 | 47
O=Cc1c[nH]c2cccc(OCc3ccccc3)c12 | 59 | i | nt | i | 54 | i | 30 | nt | i
CCc1cccc2c1NC(=O)C21N2CCCC2C(C(=O)c2ccc3ccccc3c2)C12C(=O)Nc1ccccc12 (stereo unspecified) | 65 | i | i | 69 | 51 | i | 70 | 71 | 61
CC(=O)c1cccc2c(O)c(C3=Nc4ccccc4C3=O)[nH]c12 | 73 | i | ? | 63 | 88 | i | 57 | i | 90
COc1ccc(/C=C/C(=O)ONC2=NCCCCC2)cc1OC | 68 | i | i | 49 | 58 | i | 69 | 37 | i
CCOC(=O)c1ccccc1NC(=O)CSc1nnnn1C1CCCCC1 | 42.6 | nt | i | i | 53.0 | i | i | nt | i
COc1ccccc1C(=O)N/C(=C\c1cn(S(=O)(=O)N(C)C)c2ccccc12)C(=O)NCCN1CCOCC1 | i | i | i | i | i | i | nt | nt | nt
CCCOc1ccc(C(=O)NCC2OCCc3ccccc32)cc1OC (stereo unspecified) | i | i | i | i | i | i | nt | nt | nt
SMILES | tim10-1 inh | PfHsp90 yeast 2 | SKKanGAS inh | TIM10 inh | tim23-1 inh | NLRP3 yeast inh | tim10-1 conf | TIM10 conf | tim23-1 confirm
c1cncc(-c2nnc(-c3cccnc3)nn2)c1 | 50 | nt | i | i | 54 | i | 40 | nt | 56
COc1ccc(-n2ccnc2SCC(=O)NCc2ccco2)c(OC)c1 | i | i | i | i | i | i | nt | nt | nt
COc1ccc(-c2noc(N3CCC(C(=O)NCCCN4CCCCC4)CC3)n2)cc1 | i | i | i | i | i | i | nt | nt | nt
Cc1cccc(N(CC(=O)NCc2ccc(F)cc2)C(=O)c2csnn2)c1C | i | i | i | i | i | i | nt | nt | nt
O=C1C2C3C=CC(C3)C2C(=O)N1c1ccccc1 (stereo unspecified) | i | nt | i | i | i | i | nt | nt | nt
Cc1ccc(C(c2cc(Cl)c3cccnc3c2O)N2CCN(C)CC2)cc1 (stereo unspecified) | 41 | 107 | 51 | i | 55 | i | i | nt | 80
CCCCc1c(O)nc(SCC(=O)c2ccccc2)n(-c2ccccc2OC)c1=O | i | i | i | i | i | i | nt | nt | nt
COc1ccc(C(=O)NC(=S)NC(C)(C)C)cc1Br | 40 | i | i | 60 | 64 | i | 47 | 53 | 77
Cc1ccc2nc(NC(=O)C(NS(=O)(=O)c3cccc4nsnc34)C(C)C)sc2c1 (stereo unspecified) | i | i | i | i | i | i | nt | nt | nt
Cc1ccc(Nc2cc(C)nc(-c3ccccc3)n2)cc1 | 42 | i | i | i | 51 | i | 33 | nt | 58
O=C(CN(C1CCCCC1)S(=O)(=O)c1ccc(F)cc1)NCCCO | i | i | i | i | i | i | nt | nt | nt
Cn1cccc1/C=N/n1c(-c2ccc(C(C)(C)C)cc2)n[nH]c1=S | 44 | nt | i | i | 54 | i | i | nt | 49
CC(=O)OCC(=O)[C@H]1CC[C@H]2[C@@H]3CCC4=CC(=O)CC[C@]4(C)[C@H]3CC[C@]12C | i | i | i | i | i | i | nt | nt | nt
O=C(N(c1ccccc1)c1ccccc1)N(c1ccccc1)c1ccccc1 | 46 | nt | i | i | 52 | i | i | nt | 41
Cc1ccc(Cl)c(OCC(=O)Nc2ccc(S(=O)(=O)NC3=NCCCCC3)cc2)c1 | i | i | i | i | i | i | nt | nt | nt
CCCc1cc(=O)oc2cc(OCc3ccc(C(=O)O)o3)ccc12 | i | i | i | i | i | i | nt | nt | nt
O=C(/C(N=Nc1cccc([N+](=O)[O-])c1)=C(/O)c1ccc(Br)cc1)C(F)(F)F | 62 | nt | 84 | i | 62 | i | 62 | nt | 73
Cc1cccc(NC(=O)/C(C#N)=C\c2cccnc2)c1 | 67 | i | i | 66 | 79 | i | 56 | 59 | 78
CC(NC(=O)c1ccc([N+](=O)[O-])o1)C1CC2CCC1C2 (stereo unspecified) | 75 | i | nt | 63 | 62 | i | 79 | 68 | 48
